Structures are written as SMILES. Where “and” joins values, the source holds several entries; their conditions need not be identical. Equal entries are not always repeated. Results filed as inconclusive are left out. Values without a mark were called inactive. Calls of active or inactive are those of the source. Calls follow the shape of the dose curve; as a rule, active = well fitted inhibition curve with a large enough effect; inconclusive = small, poorly fitted or top-dose-only effect; inactive = flat fitted curve, though single readings scatter.

From PubChem BioAssay (NCATS) come the findings set out here.
% is scaled to controls: 0 for no effect and ±100 for the full control effect; potency is read from the fitted curve at half-maximal effect.

This assay can be described thus: Primary qHTS for inhibitors of nuclear receptor binding SET domain protein 2 (NSD2) in an isogenic RCH-ACV NSD2 p.E1099K mutant (9B) (AID 1645876). Also: nearly all actives have a fitted effect of over 70% in size. To be noted: RCH-ACV (leukaemia line) NSD2 E1099K (9B) viability, CellTiter-Glo, 72 h; series mostly up to 44.9 µM; activity change, negative = viability loss: at the top concentration. On the technique in general: qHTS replaces the single test concentration by a dilution series.
Turning to `O=C(O)c1nc(=O)[nH]c(=O)[nH]1`, the “activity change, negative = viability loss” value is 0.798% [at 17.3 µM].

`O=C(O)CCNc1cc(N2CCc3ccccc3CC2)nc(-c2ccccn2)n1`: the Potency entry was “inactive”.

Take `CCC(=O)N1CCN(c2ccc(-n3c(=O)ccc4cnc5ccc(-c6cnc7ccccc7c6)cc5c43)cc2C(F)(F)F)CC1`: the Potency is 13.3 nM (active) and 12.9 nM (active).

For `CCn1c(-c2nonc2N)nc2cncc(CNC3CCNCC3)c21`, the Potency was 12.9 µM (active).

For `CN1CCN(c2cccc(Nc3nc4c(-c5ccc(S(C)(=O)=O)cc5)cccn4n3)c2)CC1`, the Potency was 2.06 µM (active) and 5.9 µM (active).

Turning to `CN(C)CCN(Cc1ccc(Cl)cc1)c1ccccn1`, the “activity change, negative = viability loss” value was -18%.

`CN1N=C(N)c2cn([C@@H]3O[C@H](COP(=O)(O)O)[C@@H](O)[C@@H]3O)c3ncnc1c23`: the Potency was 2.63 µM (active).

With `COc1ccc(-c2ccc3ncc4c(c3c2)n(-c2ccc(N3CCNCC3)c(C(F)(F)F)c2)c(=O)n4C)cn1`, the Potency was 5.2 nM (active) and 14.6 nM (active) and 13.2 nM (active).

For the compound `O=C(CO)N1CCC(c2[nH]nc(-c3ccc(Cl)cc3)c2-c2ccncn2)CC1`, the “activity change, negative = viability loss” value is -22.4%.

As for `COc1ccc(-c2nc3ccc(C4=NNC(=O)CC4C)cc3[nH]2)cc1` (stereo not given), the Potency was 9.44 µM (active) and 14.8 µM (active).

Consider `O=C(CC12CC3CC(CC(C3)C1)C2)Nc1cccc2nc(NCCNCCO)ccc12`, for which the Potency is 20.9 µM (active).

Take `CC(=O)Nc1cccc(-n2c(=O)n(C3CC3)c(=O)c3c(Nc4ccc(I)cc4F)n(C)c(=O)c(C)c32)c1`: the Potency result was “inactive”.

Turning to `Cc1ccc(C2=Nc3ccc(Cl)cc3OC2)cc1`, the “activity change, negative = viability loss” value was -19.9%.

Take `O=C(c1ccc(C(=O)N2CCC(N3CCCC3)CC2)c(Nc2ccccc2)c1)N1CCC(N2CCCC2)CC1`: the Potency result was “inactive”.

In the case of `CCCCn1c(=O)n(Cc2ccccc2F)c(=O)c2[nH]c(Cc3ccc(NC(C)=O)cc3)nc21`, the “activity change, negative = viability loss” value is 5.29%.

Turning to `CNC(=O)c1ccc2c(C(=Nc3cccc(CN(C)C)c3)c3ccccc3)c(O)[nH]c2c1`, the Potency is 16.3 µM (active) and 13.2 µM (active).

As for `CC1(COc2ccc3c(c2)ncn3-c2ccc3cccc(N4CCC(N)CC4)c3n2)COC1`, the Potency was 1.83 µM (active) and 1.32 µM (active).

Take `CN1CCc2c(n(Cc3ccc(C(=O)NO)cc3)c3ccccc23)C1`: the Potency is 18.3 µM (active) and 16.6 µM (active).

As for `Nc1ncnc2c1c(-c1cccc(OCc3ccccc3)c1)cn2C1CC(CN2CCC2)C1` (stereo not given), the Potency was 4.59 µM (active).

As for `Cc1cccc(Nc2nc(N[C@@H]3CCCC[C@H]3N)ncc2C(N)=O)c1`, the Potency was 1.48 µM (active).

In the case of `COc1cc2nccc(Oc3ccc(NC(=O)Nc4cc(C)on4)c(Cl)c3)c2cc1OC`, the Potency was 649 nM (active) and 3.72 µM (active).

With `CCN1CCN(c2ccc(Nc3cc(N(C)C(=O)Nc4c(Cl)c(OC)cc(OC)c4Cl)ncn3)cc2)CC1`, the “activity change, negative = viability loss” value is -27%.

As for `COC1CCC(C(=O)c2ccc3nc4c(cc3c2)CCCO4)CC1` (stereo not given), the “activity change, negative = viability loss” value is -12.1%.

For the compound `CC1(C)CC(=O)c2c(C(F)(F)F)nn(-c3ccc(C(N)=O)c(NC4CCC(O)CC4)c3)c2C1` (stereo not given), the Potency was 57.8 nM (active) and 83.3 nM (active).

Consider `CNC(=O)c1cc(Oc2ccc(NC(=O)Nc3ccc(Cl)c(C(F)(F)F)c3)c(F)c2)ccn1`, for which the Potency was 14.5 µM (active).
